# Assay results as given in the supplement of paper PMC11624193, “Coupling cellular drug-target engagement to downstream pharmacology with CeTEAM” (Nature Communications, 2024).
# Counter-ions that a name gives are not always drawn.
# Target: PARP1 L713F-nLuc biosensor (HCT116) (UniProt P09874)
# Assay: PARP1 L713F-nLuc/akaLuc ratio relative to DMSO control (biosensor stabilization) (fold change); higher = more PARP1 biosensor stabilization (target engagement / stabilizer), active = hit call of the paper
# Conditions: stock concentration (mM; final µM = stock mM x 1): 10; 24 h;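 active = log2 fold change beyond 2 SD from the library mean after excluding viability outliers; inactive = within 2 SD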
# Sequence of PARP1 L713F-nLuc biosensor (HCT116) (P09874 whole entry L713F, looked up): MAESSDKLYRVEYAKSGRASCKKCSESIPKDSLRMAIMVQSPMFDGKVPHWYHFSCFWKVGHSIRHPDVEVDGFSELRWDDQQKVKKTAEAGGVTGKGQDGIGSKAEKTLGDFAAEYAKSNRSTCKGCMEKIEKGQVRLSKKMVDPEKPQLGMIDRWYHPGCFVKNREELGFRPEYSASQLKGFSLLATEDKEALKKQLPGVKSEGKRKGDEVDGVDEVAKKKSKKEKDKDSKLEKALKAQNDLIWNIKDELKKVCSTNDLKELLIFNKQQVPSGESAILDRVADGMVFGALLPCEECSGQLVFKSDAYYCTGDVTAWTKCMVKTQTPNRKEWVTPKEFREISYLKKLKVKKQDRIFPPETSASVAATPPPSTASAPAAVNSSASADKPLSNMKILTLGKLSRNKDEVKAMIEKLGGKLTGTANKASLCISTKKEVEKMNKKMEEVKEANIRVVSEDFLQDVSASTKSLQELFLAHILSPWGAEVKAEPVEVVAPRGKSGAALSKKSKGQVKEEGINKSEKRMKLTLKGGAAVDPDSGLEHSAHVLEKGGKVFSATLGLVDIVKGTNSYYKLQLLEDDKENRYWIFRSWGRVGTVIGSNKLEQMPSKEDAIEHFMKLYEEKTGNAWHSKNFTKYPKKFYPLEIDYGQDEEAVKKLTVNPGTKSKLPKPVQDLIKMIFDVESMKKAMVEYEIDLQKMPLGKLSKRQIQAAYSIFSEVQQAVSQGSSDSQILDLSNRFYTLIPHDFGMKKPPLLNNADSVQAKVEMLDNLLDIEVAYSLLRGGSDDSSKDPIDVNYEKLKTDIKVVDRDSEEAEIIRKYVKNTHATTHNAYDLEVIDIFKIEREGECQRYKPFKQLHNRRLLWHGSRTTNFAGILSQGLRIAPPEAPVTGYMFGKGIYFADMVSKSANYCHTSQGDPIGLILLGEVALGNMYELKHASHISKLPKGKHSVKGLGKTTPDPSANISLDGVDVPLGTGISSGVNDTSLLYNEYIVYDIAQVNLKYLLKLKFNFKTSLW
row,SMILES,PARP1 L713F-nLuc/akaLuc ratio
1,Cc1cccc(-c2nn3c(c2-c2ccnc4ccc(C(N)=O)cc24)CCC3)n1,0.664 (inactive)
2,Cc1cnc(Nc2ccc(OCCN3CCCC3)cc2)nc1Nc1cccc(S(=O)(=O)NC(C)(C)C)c1 [Fedratinib],0.694 (inactive)
3,O=C(NOC[C@H](O)CO)c1ccc(F)c(F)c1Nc1ccc(I)cc1F,0.6 (inactive)
4,N#Cc1ccnc(N2C(=O)CC[C@H]2C(=O)N(c2cncc(F)c2)[C@H](C(=O)NC2CC(F)(F)C2)c2ccccc2Cl)c1 [Ivosidenib (AG-120)],0.863 (inactive)
5,NC(=O)c1cccc(-c2cccc(OC(=O)NC3CCCCC3)c2)c1,1.05 (inactive)
6,CN(C)CCCN(CC[C@H](N)C(=O)O)C[C@H]1O[C@@H](n2cnc3c(N)ncnc32)[C@H](O)[C@@H]1O [GSK2807 (Trifluoroacetate)],0.926 (inactive)
7,COc1cc2nc(N3CCCC3)nc(NCCCCCN3CCCC3)c2cc1OC,0.881 (inactive)
8,Cc1cc(N2C[C@@H](C)N[C@@H](C)C2)ncc1-c1ccc(-c2nc3c(ccn3C)c(=O)[nH]2)cc1,1.15 (inactive)
9,N#Cc1ccc(C(=O)N(Cc2cccs2)C2CC2)cc1,1.18 (inactive)
10,Cc1cc(Nc2cc(CN3CCOCC3)c3nc(C)c(Cc4ccc(Cl)cc4F)n3n2)n[nH]1,1.18 (inactive)
11,CN1CCc2c(c3ccccc3n2Cc2ccc(C(=O)NO)cc2)C1 [Tubastatin A (Hydrochloride)],2.07 (inactive)
12,Nc1ncc(-c2cnn(CCO)c2)c2scc(-c3ccc(NC(=O)Nc4cccc(F)c4)cc3)c12 [Ilorasertib (hydrochloride)],0.906 (inactive)
13,O=C(O)CNC(=O)C1=C(O)CCN(Cc2ccc(Oc3ccc(Cl)cc3)nc2)C1=O,1.22 (inactive)
14,O=C(O)CC[C@H]1CC[C@@](c2cc(F)ccc2F)(S(=O)(=O)c2ccc(Cl)cc2)CC1,0.688 (inactive)
15,Cc1cc(Cl)ccc1OCCCC(=O)NO [Droxinostat],2.78 (active)
16,CNS(=O)(=O)C[C@H]1CC[C@H](N(C)c2[nH]cnc3nccc2-3)CC1 [Oclacitinib (maleate)],0.749 (inactive)

row,SMILES,PARP1 L713F-nLuc/akaLuc ratio
1,Cn1ncc(Cl)c1-c1cc(C(=O)N[C@H](CN)Cc2cccc(F)c2)sc1Cl [Afuresertib],1.63 (inactive)
2,Nc1nc(NC2CC2)cc(-c2cccc(Cl)c2Cl)n1,1.94 (inactive)
3,CC(C)N(C[C@H]1O[C@@H](n2cnc3c(N)ncnc32)[C@H](O)[C@@H]1O)[C@H]1C[C@@H](CCc2nc3cc(C(C)(C)C)ccc3[nH]2)C1 [Pinometostat],0.649 (inactive)
4,CN1CCN(c2cccc(Nc3nc4c(-c5ccc(S(C)(=O)=O)cc5)cccn4n3)c2)CC1,0.968 (inactive)
5,Cn1cnc2c(F)c(Nc3ccc(Br)cc3F)c(C(=O)NOCCO)cc21,0.546 (inactive)
6,Cc1cnc(Nc2ccc(OCCN3CCCC3)cc2)nc1Nc1cccc(S(=O)(=O)NC(C)(C)C)c1 [Fedratinib (hydrochloride hydrate)],0.551 (inactive)
7,COc1cc(/C=C/C(=O)O[C@H]2CC[C@]34C[C@]35CC[C@]3(C)[C@@H]([C@H](C)CCC=C(C)C)CC[C@@]3(C)[C@@H]5CC[C@H]4C2(C)C)ccc1O [γ-Oryzanol],1.11 (inactive)
8,O=C(c1ccc(Cl)cc1Cl)n1nnc2ccccc21,0.91 (inactive)
9,CC(C)Oc1ccc(-c2c[nH]cc2CN(C)CCN)cc1,1.38 (inactive)
10,O=C(O)[C@]1(Cc2cccc(Nc3nccs3)n2)CC[C@@H](Oc2cccc(Cl)c2F)CC1,1.05 (inactive)
11,O=C(Nc1ccc(Cl)cc1)c1cc2ccccc2cc1O [Naphthol AS-E],1.09 (inactive)
12,Cc1ccc2[nH]c3c(c2c1)CCCC3C(N)=O (configuration not stated),1.25 (inactive)
13,CC(C)(O)CC(=O)NCCn1ccc2ncnc(Nc3ccc(Oc4cccc(C(F)(F)F)c4)c(Cl)c3)c21,0.662 (inactive)
14,CNCc1ccc(-c2[nH]c3cc(F)cc4c3c2CCNC4=O)cc1 [Rucaparib (phosphate)],5.55 (active)
15,N#CCC1CCN(c2nc(Nc3ccc(N4CCC(O)CC4)cc3)c3c(=O)[nH]ncc3n2)CC1 [Gusacitinib],0.883 (inactive)
16,CCS(=O)(=O)N1CCN(c2ccc(Nc3ncc(C(N)=O)c(NC4CC4)n3)cc2)CC1,1.99 (inactive)
